# Measured values published in PubChem BioAssay (EPA / NIEHS).
# Several values for one entry are separate records, joined by “and”; a condition that tells them apart may be missing. Equal values may be shown once. Activity calls are given as the source filed them. Rule for the calls: active = hit-call score of the fitted dose curve at least 0.9, where 1 is the maximum; inactive = score below 0.9.
# Test: BSK_4H_SRB: Viability Assessment in the BioMAP Diversity Plus: 4H Assay (AID 2283027);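 for AC50: curves fitted both ways versus DMSO so AC50 may be loss or gain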
# Settings: primary human endothelial cells (HUVEC)
# Experimental: BSK_4H is a cell-based, multiplexed-readout assay that uses umbilical vein endothelium, a human vascular primary cell, with measurements taken at 24 hours after chemical dosing in a 96-well plate.BSK_4H_SRB is an assay component measured in the BSK_4H assay. It measures […] related to cell death using Sulforhodamine staining technology.Data from the assay component BSK_4H_SRB was analyzed into 1 assay endpoint. This assay endpoint, BSK_4H_SRB, was analyzed with bidirectional fitting relative to DMSO as the negative control and baseline of activity. Using a type of viability reporter, gain or loss-of-signal activity can be used to understand changes in the signaling. Furthermore, this assay endpoint can be referred to as a primary readout, because this assay has produced multiple assay endpoints where this one serves a signaling function. To generalize the intended target to other relatable targets, this assay endpoint is annotated to the cell morphology intended target family, where the subfamily is cell conformation.
# The levels of cell surface (or secreted, indicated by the prefix "s") biomarker endpoints were measured by ELISA. Overt cytotoxicity to cells in confluent adherent cultures (all systems other than the BT system) was assessed by measuring total protein levels using sulforhodamine B (SRB) staining in parallel cultures at the time of biomarker measurements, indicated as SRB endpoints. For proliferation assays for adherent cell types, individual cell types are cultured at sub-confluence and relative cell numbers quantified by SRB staining at time points optimized for each system (48 h: 3C and CASM3C systems; 72 h: BT and HDF3CGF systems; 96 h: SAg system). SRB was performed by staining cells with 0.1% SRB after fixation with 10% TCA and reading wells at 560 nm.Viability and proliferation of PBMC (T cells) was quantified by Alamar Blue reduction for the SAg and BT systems. For PBMC viability (referred to as PBMC Cytotoxicity within the assay endpoint names), cells were plated (75,000/well in a 96-well plate) and then chemical samples added for 1 h before addition of activators, SEB and TSST-1 (20 ng/mL final concentration each). Cells were incubated for 90 h. Then, Alamar Blue (20 uL/well) (Invitrogen, Cat DAL1100) was added for 6 h, and the plates were read with a fluorescence microplate reader at 546/580 nm (excitation/emission). For PBMC proliferation, cells were plated and activated as above but incubated for only 16 h prior to addition of Alamar Blue. Plates were read after 6 h.
Structure (SMILES),outcome,AC50
CCC[Si](OC(C)=O)(OC(C)=O)OC(C)=O,inactive,–
CC(C)C1OCCN1CCOC(=O)NCCCCCCNC(=O)OCCN1CCOC1C(C)C (configuration not stated),inactive,–
Sc1nc2ccccc2s1,inactive,–
CCCCCCCCCC/C=C/C1CC(=O)OC1=O (configuration not stated),inactive,–
CC(C)CC(=O)CC(C)CC(C)C (configuration not stated),–,33.7 µM (active)
Cc1cc(-n2nc3ccc(Cl)cc3n2)c(O)c(C(C)(C)C)c1,inactive,–
CCC(C)=NO,inactive,–
COc1ccc(C(=O)c2ccccc2O)c(O)c1,inactive,–
CCCCCCCCCCC1CO1 (configuration not stated),–,30 µM (active)
CC[N+](CC)(CC(=O)Nc1c(C)cccc1C)Cc1ccccc1,inactive,–
Cc1cccnc1,inactive,–
Cc1c(C(N)=O)cc([N+](=O)[O-])cc1[N+](=O)[O-],inactive,–
Oc1cccc2ccccc12,inactive,–
COc1cc(CNC(=O)CCCC/C=C/C(C)C)ccc1O,inactive,–
OC(C(F)(F)F)(C(F)(F)F)C(O)(C(F)(F)F)C(F)(F)F,–,27.5 µM (active) and 26 µM (active)
CCCCCCCCCCCCCCCCCC[N+](C)(C)C,–,1.34 µM (active)
CN(C)Cc1cc(C(C)(C)C)c(O)c(C(C)(C)C)c1,inactive,–
CN(C)CCC(c1ccc(Cl)cc1)c1ccccn1 (configuration not stated),inactive,–
O=[N+]([O-])c1cc(S(=O)(=O)Nc2ccccc2)ccc1Nc1ccccc1,–,30.5 µM (active) and 31 µM (active)
O=C(C(=O)c1ccccc1)c1ccccc1,inactive,–
COC(=O)/C=C\C(=O)OC,inactive,–
COc1ccccc1Oc1c(NS(=O)(=O)c2ccc(C(C)(C)C)cc2)nc(-c2ncccn2)nc1OCCO,inactive,–
CCCCCCC(O)CCCCCCCCCCC(=O)OC (configuration not stated),inactive,–
CCCCC(CC)COC(=O)C=Cc1ccc(OC)cc1 (configuration not stated),–,39 µM (active) and 36.8 µM (active)
CC[N+](CC)(CC(=O)Nc1c(C)cccc1C)Cc1ccccc1 (tested in a mixture with another compound),inactive,–
C1CN(CCOCCN2CCOCC2)CCO1,inactive,–
CN(C)c1ccc(C(c2ccccc2)c2ccc(N(C)C)cc2)cc1,–,4.33 µM (active)
